Experimental data published in PubChem BioAssay AID1851 (National Center for Advancing Translational Sciences (NCATS), 2009).
Among all 16,000 compounds or so, about 4,000 (25%) were called active. Roughly 26% stayed inconclusive and do not appear here. The list is a sample of the results. A number with no mark means an inactive call. Calls come from the whole dose curve; as a rule, active = well fitted curve in the direction sought with a large enough effect; inconclusive = small, poorly fitted or top-dose-only effect, or effect the other way; inactive = no such curve, though single readings can be large or run the other way.

biological target: Cytochrome P450 2C9 (Homo sapiens) (UniProt P11712); experiment: Cytochrome panel assay with activity outcomes; conditions: recombinant CYP, pro-luciferin dealkylation, luminescence, p450-cyp2c9; series mostly up to 57.1 µM; activity, negative = inhibition: at the top concentration
% is set by controls: 0 for no effect and ±100 for the full control effect.

Cytochrome P450 2C9 (Homo sapiens), sequence (P11712 whole entry, looked up): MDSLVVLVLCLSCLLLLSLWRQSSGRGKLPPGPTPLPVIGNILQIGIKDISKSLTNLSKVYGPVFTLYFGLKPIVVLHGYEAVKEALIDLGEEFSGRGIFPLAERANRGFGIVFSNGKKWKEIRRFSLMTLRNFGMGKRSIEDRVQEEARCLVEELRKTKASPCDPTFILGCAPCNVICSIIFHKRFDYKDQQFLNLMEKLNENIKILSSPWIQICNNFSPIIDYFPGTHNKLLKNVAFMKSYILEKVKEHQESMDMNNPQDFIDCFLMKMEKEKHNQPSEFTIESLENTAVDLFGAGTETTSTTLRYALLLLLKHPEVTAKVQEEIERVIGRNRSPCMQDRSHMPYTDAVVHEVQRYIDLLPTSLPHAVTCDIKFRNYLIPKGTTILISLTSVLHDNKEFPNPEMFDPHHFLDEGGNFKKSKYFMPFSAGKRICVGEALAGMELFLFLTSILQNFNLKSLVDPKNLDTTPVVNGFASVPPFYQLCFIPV

| SMILES | activity, negative = inhibition | AC50 |
| --- | --- | --- |
| CN(C)C(=O)c1ccc(-c2ccc3ncnc(Nc4ccccc4)c3c2)cc1 | 15.4% [at 2.29 µM] | – |
| Cc1noc(C)c1-c1ccc2ncnc(Nc3ccc(F)cc3)c2c1 | -13.2% [at 2.29 µM] | – |
| COc1ccc(-c2nc3cnc(N(C)C)nc3n(Cc3cccs3)c2=O)cc1 | 17.4% | – |
| CCCc1c(OCCCOc2ccc(OCC(=O)O)cc2)ccc(CC=O)c1O | 1.35% | – |
| Clc1ccccc1-c1cc(NCc2ccccc2)ncn1 | 4.07% [at 2.29 µM] | – |
| CCN1C(=O)C(CC(=O)Nc2ccc(Br)cc2)N(CCCc2ccccc2)C1=S (stereo unspecified) | – | 0.708 µM (active) |
| CC1=C(C#N)C(Nc2ccc(Cl)cn2)(C(F)(F)F)C(=O)N1 (stereo unspecified) | – | 14.1 µM (active) |
| CCOC(=O)c1ccccc1OCc1cc(/C=N/n2cnnc2)ccc1OC | – | 2.24 µM (active) |
| O=C(c1ccccc1)c1ccc2n1CC[C@H]2C(=O)O | – | inactive |
| Cc1nc2cnc(N(C)C)nc2n(C)c1=O | -11.2% | – |
| CN(C)[C@@H]1C(=O)C(C(N)=O)=C(O)[C@]2(O)C(=O)C3=C(O)c4c(O)ccc(Cl)c4[C@H](O)[C@H]3C[C@@H]12 | -18.6% | – |
| CCN(CC)CCOC(=O)[C@@H](c1ccccc1)C1CCCCC1 | -9.95% [at 25.6 µM] | – |
| COC(=O)C1=C(NC(=O)c2cccc(OC)c2)CCS1 | – | 11.2 µM (active) |
| CN(C)CC[C@H](c1ccc(Cl)cc1)c1ccccn1 | 17.3% | – |
| CCc1nc(N2CCC3(CC2)OCCO3)c2nnn(Cc3ccccc3Cl)c2n1 | – | 11.2 µM (active) |
| CN(C)c1ncc2nc(-c3cccs3)c(=O)n(Cc3cccs3)c2n1 | 27.9% | – |
| Nc1ccc(N(c2ccccc2)c2ccc(N)cc2)cc1 | – | 7.08 µM (active) |
| NC[C@@H]1O[C@H](c2ccccc2)Cc2c1ccc(O)c2O | – | 6.31 µM (active) |
| FC(F)(F)c1ccccc1-c1cncnc1NCCN1CCOCC1 | -5.4% [at 2.29 µM] | – |
| COCC(=O)N1CCC2(CCCN(C(=O)Nc3ccccc3)C2)CC1 | 0.7% | – |
| CC1(C)S[C@@H]2[C@H](NC(=O)[C@@H](N)c3ccc(O)cc3)C(=O)N2[C@H]1C(=O)O | 17% [at 25.6 µM] | – |
| COCCCN=CC1=C(O)CC(C)(C)CC1=O | -24.3% | – |
| Cc1ccc(C(=O)C(OC(=O)CN2C(=O)c3ccccc3C2=O)c2ccccc2)cc1 (stereo unspecified) | -20.4% | – |

| SMILES | activity, negative = inhibition | AC50 |
| --- | --- | --- |
| COc1ccc2[nH]cc(CCNc3ccnc(-c4ccc(C(=O)N(C)C)cc4)n3)c2c1 | -14% [at 2.29 µM] | – |
| COc1cc(C2C(C(=O)OCCC#N)=C(C)NC3=C2S(=O)(=O)c2ccccc23)cc(OC)c1OC (stereo unspecified) | – | 7.08 µM (active) |
| c1ccc(-c2nnc(SCc3nc4ccccc4[nH]3)n2Cc2ccco2)cc1 | – | 6.31 µM (active) |
| CC(=O)c1cnc2c(C(=O)O)cnn2c1C | 2.38% | – |
| CC(=O)O[C@]12CC[N@+]3(C)CCCC[C@@H]3[C-]1Nc1ccccc12 | 2.24% [at 11.4 µM] | – |
| COc1ccc(C(=O)NC(=S)NCc2ccccc2)cc1 | – | 15.8 µM (active) |
| CCSc1nc2ccccc2n1C(=O)/C=C\c1ccc(OC)c(OC)c1 | – | 1.58 µM (active) |
| CC(C)=NOCc1cccc(-c2cc(-c3ccccc3)no2)c1 | – | 3.98 µM (active) |
| COc1cccc(Cn2c(=O)c(-c3ccccc3)nc3cnc(OC)nc32)c1 | – | 12.6 µM (active) |
| C[C@@H](N)C(=O)O | -3.47% | – |
| CNC(=S)Nc1ccc(Nc2ccccc2)cc1 | – | 39.8 µM (active) |
| COc1ccc(N2C(=O)NC3CC2(C)Oc2ccccc23)cc1OC (stereo unspecified) | 22.9% | – |
| N#Cc1cccc(-c2cncnc2NCc2ccccc2)c1 | -4.42% [at 2.29 µM] | – |
| N/C(=N\OC(=O)c1cc(-c2ccccc2)nc2ccccc12)c1ccc(Cl)cc1 | – | 3.98 µM (active) |
| COc1ccc(-c2cn3c(C)c(C(=O)NCCN4CCOCC4)sc3n2)cc1 | – | 7.94 µM (active) |
| COc1ccccc1-c1cc(NCc2cccnc2)ncn1 | -17.3% [at 2.29 µM] | – |
| C[C@@H](C1=C(CCN(C)C)Cc2ccccc21)c1ccccn1 | – | 0.501 µM (active) |
| CC/C(O)=C(\C#N)c1nnc2n1CCCCC2 | -30.9% | – |
| CCC(=O)NC(=S)N1CCN(c2ccc([N+](=O)[O-])cc2Cl)CC1 | – | inactive |
| CCC(=O)Nc1c2c(nc3c1CCC3)CCCC2 | -14.1% | – |
| O=C(CNc1cccc(Cl)c1)c1ccc(Cl)cc1 | -14.9% | – |
| CCCN(CCC)CCCNC(=O)c1ccc2c(c1)N(CC)C(=O)c1ccccc1S2=O (stereo unspecified) | -9.06% | – |
| OCCN(CCO)c1ncnc2nc[nH]c12 | 5.61% [at 11.4 µM] | – |
